Compound activity deposited in PubChem by Buhrlage Lab, Dana-Farber Cancer Institute and Novartis Institutes for BioMedical Research (Cambridge, Mass).
USP28 inh: inhibitors of human USP28 deubiquitinase; inhibition, % at 25 µM; AID 1645857, 2021; purified USP28, Ub-rhodamine cleavage fluorescence, 30 min; actives 3% (n = 47,000)
OTUD3 block: inhibitors of human OTUD3 deubiquitinase; actives 0.7% (n = 47,000); purified OTUD3, Ub-rhodamine fluorescence, 2 h; OTU domain-containing protein 3 (Homo sapiens), Q5T2D3; AID 1645858, 2021; inhibition, % at 25 µM
USP30 inh: inhibitors of human USP30 deubiquitinase | Ubiquitin carboxyl-terminal hydrolase 30 (Homo sapiens), Q70CQ3 | actives 5.3% (n = 47,000) | inhibition, % at 25 µM | AID 1645860, 2021 | purified USP30, Ub-rhodamine cleavage fluorescence
USP8 inh: inhibitors of human USP8 deubiquitinase; Ubiquitin carboxyl-terminal hydrolase 8 (Homo sapiens), P40818; purified USP8, Ub-rhodamine cleavage fluorescence, 30 min; actives 4.2% (n = 47,000); inhibition, % at 20 µM
Target sequence (P40818 whole entry, looked up): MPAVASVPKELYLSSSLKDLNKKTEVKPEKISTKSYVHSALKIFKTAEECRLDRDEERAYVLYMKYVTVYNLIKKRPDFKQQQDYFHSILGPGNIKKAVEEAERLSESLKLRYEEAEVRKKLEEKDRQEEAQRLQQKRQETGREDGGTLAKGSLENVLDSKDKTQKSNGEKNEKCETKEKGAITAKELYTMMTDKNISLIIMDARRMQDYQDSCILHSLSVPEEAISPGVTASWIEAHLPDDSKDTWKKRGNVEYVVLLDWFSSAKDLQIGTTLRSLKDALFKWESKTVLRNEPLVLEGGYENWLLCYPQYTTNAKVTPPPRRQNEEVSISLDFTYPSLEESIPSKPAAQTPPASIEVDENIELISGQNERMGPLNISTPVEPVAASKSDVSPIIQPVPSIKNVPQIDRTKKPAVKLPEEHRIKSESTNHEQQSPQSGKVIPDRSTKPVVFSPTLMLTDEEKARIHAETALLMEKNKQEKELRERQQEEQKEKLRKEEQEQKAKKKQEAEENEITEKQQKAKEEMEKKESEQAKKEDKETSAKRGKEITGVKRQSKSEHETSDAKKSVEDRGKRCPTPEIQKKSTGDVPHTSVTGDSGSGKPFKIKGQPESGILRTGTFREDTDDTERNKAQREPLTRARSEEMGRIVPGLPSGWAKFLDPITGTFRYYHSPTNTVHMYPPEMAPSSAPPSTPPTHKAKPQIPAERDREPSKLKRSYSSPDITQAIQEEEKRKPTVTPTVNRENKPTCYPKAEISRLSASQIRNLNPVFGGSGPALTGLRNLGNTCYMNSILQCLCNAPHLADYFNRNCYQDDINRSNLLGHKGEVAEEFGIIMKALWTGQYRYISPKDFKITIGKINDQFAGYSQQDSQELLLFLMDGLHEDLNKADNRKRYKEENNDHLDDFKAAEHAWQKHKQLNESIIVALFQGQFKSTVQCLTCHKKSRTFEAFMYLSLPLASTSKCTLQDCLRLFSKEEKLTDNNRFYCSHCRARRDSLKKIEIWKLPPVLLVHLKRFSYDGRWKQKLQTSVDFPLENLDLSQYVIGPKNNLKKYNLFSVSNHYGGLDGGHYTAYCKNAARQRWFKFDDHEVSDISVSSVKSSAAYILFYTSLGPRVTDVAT
USP17 inh: inhibitors of human USP17 deubiquitinase | purified USP17, Ub-rhodamine cleavage fluorescence, 3 h | actives 6.5% (n = 47,000) | inhibition, % at 50 µM
* hit, by the source's call; i = inactive; . = no result shown. Compounds with a hit are over-represented: about 13% of the library has one in this group of screens. Cut-off read from the data, not from the text of the source: active = inhibition above about 30%; inactive = the rest.

SMILES | USP28 inh | OTUD3 block | USP30 inh | USP8 inh | USP17 inh
CCOC(=O)c1cc2c(ccn2-c2ccc(F)cc2)n1CC(=O)NC1CCCCC1 | 14.2 | 16.3 | 0.0 | 26.6 | 25.3
CC(C)C(=O)Nc1nc2ccc(CCC(=O)NCc3ccc4c(c3)OCO4)cc2s1 | 23.3 | 18.4 | 38.2* | 20.0 | 23.5
COc1ccc(CCNC(=O)c2noc3c2CCc2sccc2-3)cc1OC | 75.5* | -6.7 | -1.0 | 17.2 | 52.1*
CN1C(=O)c2cccnc2Sc2cc(NC(=O)CCc3ccccc3)ccc21 | 7.1 | -10.1 | -50.1 | -16.5 | -8.5
COc1ccc(/C=C/C(=O)Nc2cc(C)nc3ccccc23)cc1OC | -9.3 | -10.5 | -50.7 | 3.3 | 1.5
O=C(Cc1cccc(C(F)(F)F)c1)Nc1ccc2c(c1)OCO2 | 16.5 | -0.5 | -0.8 | 6.6 | 2.3
COc1ccc(-c2noc(CC(=O)Nc3cccc(C#N)c3)n2)cc1 | 0.3 | -0.3 | 17.5 | 12.2 | 39.4*
CC(=O)c1ccc(NC(=O)c2cc([N+](=O)[O-])ccc2N2CCCCC2)cc1 | 3.2 | -0.3 | 5.6 | -62.3 | -9.0
N#Cc1cn2c(nc1-c1ccc(Cl)cc1)nc1ccccc12 | 71.4* | 60.7* | 76.5* | 70.9* | 94.3*
COc1cccc(Nc2nc(NCc3ccccc3)nc3c2cnn3C)c1 | 39.5* | -16.3 | -29.6 | -0.5 | 27.4
CCCNC(=O)c1nnn(-c2cccc3c2CCN(CC2CC2)C3)c1C | -30.8 | -18.7 | -110.7 | -156.9 | -25.2
O=C(NC(Cc1ccccc1)c1nc2ccccc2[nH]1)c1ccccc1-c1ccccc1 (configuration not stated) | -9.7 | -12.1 | -51.4 | 54.0* | 40.4*
COc1ccccc1NC(=O)C1=C(C)Nc2nc3ccccc3n2C1c1ccncc1 (configuration not stated) | 1.1 | -0.1 | 5.4 | 3.1 | -1.2
O=C(NCc1ccc2c(c1)OCO2)c1nc(-c2ccccc2)n(-c2ccccc2)n1 | 6.3 | 16.6 | 55.0* | 2.1 | 17.7
C[C@@]12CCc3occc3C1CCC13CC(CCC12)[C@@](O)(CO)C3 (some centres not stated) | 1.6 | 15.9 | 31.6* | 9.6 | 47.2*
CCN1C(=O)CCCC12CCCN(C(=O)c1ccccc1C)C2 (configuration not stated) | -8.9 | -3.2 | 0.1 | -30.6 | -1.4
Cc1nc(-c2ccc(NC(=O)N3CCN(c4ccccn4)CC3)cc2)no1 | 61.9* | 7.9 | 16.0 | 0.0 | 4.2
Cc1ccc(CNC(=O)c2ccc(-c3ccc(N4CCOCC4)nn3)cc2)o1 | . | -0.9 | . | 3.5 | 1.8
O=c1cc(-c2cncc(-c3cc4ccccc4o3)c2)nc(-c2ccccc2)[nH]1 | -2.2 | 0.1 | 6.9 | 3.5 | 4.9
O=C(CCc1ccccc1)Nc1cc(F)c2nc(N3CCOCC3)ccc2c1 | 2.5 | 8.4 | -2.3 | 45.8* | 15.6
O=C(CSc1nc(-c2ccccc2)c2ccccc2n1)NCc1ccc(C(=O)O)cc1 | 13.2 | 6.1 | 31.9* | 18.9 | 17.4
COc1ccc(S(=O)(=O)N2CCC(c3cc(Nc4cnccn4)cc(C)n3)CC2)cc1 | 6.2 | -1.0 | 17.9 | 15.8 | 23.0
COc1ccc(COc2ncnc3ccc(Br)cc23)cc1F | 7.3 | -4.3 | -29.7 | -13.1 | -7.7
Cc1cccc(-c2nc3n(CC(=O)Nc4ccc(Cl)cc4)c(C)cc(=O)n3n2)c1 | 5.7 | 7.7 | 26.4 | 8.2 | 68.2*
CC(CCc1ccccc1)NC(=O)Cn1cccc1C(=O)c1ccccc1 (configuration not stated) | 38.1* | 3.9 | 14.9 | 15.0 | 14.4
SMILES | USP28 inh | OTUD3 block | USP30 inh | USP8 inh | USP17 inh
COCCn1c(C2CCCCC2)nc2c(c(=O)c3ccccc3n2C)c1=O | -4.5 | -6.1 | 0.4 | -0.9 | 4.5
Cc1ccc(NC(=O)C2C3C=CC4(O3)C2C(=O)N(CCc2ccccc2)C4C(=O)NC2CCCCC2)cc1C (configuration not stated) | 8.3 | 18.2 | 28.3 | 28.0 | 30.4*
N#Cc1cccnc1N1CCN(C(=O)Nc2cccc3ccccc23)CC1 | 1.0 | 10.6 | -25.6 | 91.1* | 76.8*
COc1cccc(-c2nc3n(n2)C(c2ccncc2)C(C(N)=O)=C(C)N3)c1 (configuration not stated) | 3.6 | 4.5 | 30.1* | 3.1 | -1.4
CCOc1cccc2cc(-c3cc(=O)oc4cc(OC)ccc34)oc12 | 8.4 | -2.5 | -82.4 | 51.2* | 16.6
CCN1CCN(C(c2ccc(Br)cc2)c2nnc(-c3ccccc3)o2)CC1 (configuration not stated) | -16.4 | -3.0 | -7.2 | -9.4 | -10.0
CN(C)c1cccc(-c2nc(-c3cn(Cc4ccccc4)nn3)no2)c1 | 12.2 | 0.2 | 15.1 | 4.3 | 10.4
O=C(Nc1nc2cc3c(cc2s1)OCCO3)C1CCCCC1 | 22.1 | 7.2 | 12.9 | 11.2 | 11.4
COc1ccc(CCNC(=O)CN(c2cc(C)cc(C)c2)S(=O)(=O)c2c(C)noc2C)cc1OC | -10.1 | -2.7 | 47.4* | -42.7 | -0.1
O=S(=O)(C1CC1)N1CC[C@@H]2[C@@H]1CCN2Cc1ccco1 | -6.9 | -10.1 | -10.4 | -65.6 | -14.5
Cc1ccc(S(=O)(=O)N2CCCCC2)cc1NC(=O)c1ccc(C#N)cc1 | 4.0 | 0.1 | -14.0 | -2.8 | -33.0
COc1ccccc1C1Cn2c(C)cnc2CN1Cc1cn[nH]c1C (configuration not stated) | . | 2.4 | . | -1.0 | 8.3
O=C(Cn1c(=O)nc(-c2ccccc2)c2ccccc21)NCc1ccc2c(c1)OCO2 | 31.1* | 23.3 | 8.9 | -46.1 | 67.8*
Cc1cccc(NC(=O)NCCN2CCc3ccccc3C2)c1 | -1.1 | -3.4 | -0.2 | 0.7 | -0.5
Cc1ccc(Nc2nc(Nc3cccc(F)c3)nc3nccnc23)c(C)c1 | -248.0 | -227.7 | i | -330.0 | -170.6
Cn1c(COc2ccccc2)nnc1SCC(=O)Nc1ccc(N2CCOCC2)cc1 | 58.1* | 13.8 | 31.1* | 16.0 | 21.6
COc1ccc2[nH]cc(C(=O)c3ccc(F)cc3)c(=O)c2c1 | . | -1.1 | . | 1.9 | 8.8
O=C(NCc1ccc2c(c1)OCO2)c1cc2ccccc2s1 | 41.5* | 21.9 | 29.5 | 23.3 | 22.7
COc1ccc(CC(C#N)(C(=O)NC2CCCCC2)c2nc3ccccc3[nH]2)cc1 (configuration not stated) | -11.3 | -9.8 | -33.9 | 69.7* | -0.3
Cc1ccc(N(CC(=O)N2CCCc3ccccc32)S(=O)(=O)c2ccc3c(c2)OCCO3)cc1 | 13.1 | 21.4 | 31.8* | 14.6 | 6.6
CC(C)(Oc1ccc(Cl)cc1)C(=O)NCc1nnnn1-c1ccc(F)cc1 | 30.7* | 11.4 | 18.5 | 11.5 | 17.2
COc1cccc(CC(=O)N[C@@H](C)c2nc3cc(-c4ccc(F)cc4)ncn3n2)c1 | 7.5 | 21.7 | 13.0 | 1.5 | 9.0
